FLuc counter: counter-screen for miR-21 project: firefly luciferase inhibitors or activators; purified FLuc, Km substrates, luminescence inhibition; 360,000 tested, 6.9% active; Potency, µM (highest dose often 57.5 µM), without a hit: at the highest dose activity change, negative = inhibition, usual class: inhibitors; AID 588342;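 note: plate controls were vehicle for no effect and reference inhibitor for full effect; nearly all actives have a fitted effect of over 55% in size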
Target sequence (P08659 whole entry, looked up): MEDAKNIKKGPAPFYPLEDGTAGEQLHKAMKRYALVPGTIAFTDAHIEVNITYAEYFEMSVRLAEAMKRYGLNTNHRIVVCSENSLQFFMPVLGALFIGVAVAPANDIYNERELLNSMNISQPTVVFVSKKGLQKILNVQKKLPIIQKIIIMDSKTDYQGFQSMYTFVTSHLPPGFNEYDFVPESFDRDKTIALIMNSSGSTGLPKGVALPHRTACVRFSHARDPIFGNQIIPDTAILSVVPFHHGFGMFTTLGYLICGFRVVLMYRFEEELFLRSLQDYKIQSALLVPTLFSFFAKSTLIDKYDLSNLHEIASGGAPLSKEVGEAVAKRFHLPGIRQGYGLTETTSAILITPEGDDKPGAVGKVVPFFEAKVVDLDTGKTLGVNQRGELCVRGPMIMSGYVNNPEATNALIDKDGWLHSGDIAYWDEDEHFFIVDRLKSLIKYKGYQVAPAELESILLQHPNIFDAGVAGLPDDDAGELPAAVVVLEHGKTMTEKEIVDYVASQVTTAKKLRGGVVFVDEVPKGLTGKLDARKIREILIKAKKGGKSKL
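Purified P. pyralis luciferase (10nM final) with 10uM D-luciferin and 10uM ATP (Km levels) in 50mM Tris acetate pH 7.5, 10mM Mg acetate, 0.01% Tween-20, 0.05% BSA; qHTS 6-point titration, ~60 µM downward; luminescence read.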
NPC1 promoter act: NPC1 promoter activation; Huh7 NPC1 promoter luciferase reporter, 24 h; Potency, µM (doses to about 9.22 µM), for the others: top-dose activation, usual class: activators; 320,000 tested, 2.4% active; AID 485313; note: % of control where 0% means no effect; nearly all actives have a fitted effect of over 60% in size
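Cells: Huh7 expressing luciferase under the NPC1 promoter, 1500/well. Seeded 2 h, compound added, incubated 24 h at 37 °C. Luciferase reagent, 10 min ambient, then luminescence.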
p53 reactivation: restores transcriptional activity of mutant p53. Potency, µM (doses to about 92.2 µM), without a hit: at the top dose activity change, positive = activation, most hits filed as activators. H1299 p53-A138V BP100-luciferase reporter, luminescence, 24 h. 320,000 tested, 0.063% active; note: % of control where 0% means no effect; nearly all actives have a fitted effect of over 45% in size
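p53-null H1299 cells stably carrying temperature-sensitive p53-A138V and a BP100-luciferase reporter were pinned with compounds (4-point, 1:5 series) and held 24 hrs at 37 deg C. Luminescence was read 10 min after detection reagent.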
SMN2 splice up: increases expression of the SMN2 splice variant; AID 1458; Potency, µM (highest dose often 46.1 µM), for the others: at the highest dose activity change, positive = activation, usual class: activators; 210,000 tested, 2.8% active; HEK293 SMN2-luciferase splicing reporter, luminescence, 30-36 h; note: % of control where 0% means no effect; nearly all actives have a fitted effect of over 55% in size
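qHTS luciferase splicing reporter: luminescence rises when SMN2 exon 7 is included in transfected HEK293 cells. Compound exposure lasted 30-36 h at 37C, with 4.5 mM final sodium butyrate as control, followed by a ONE-Glo read.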
Rab9 prom act: activators of Rab9 promoter; Huh7 Rab9 promoter-luciferase reporter, luminescence, 24 h; Potency, µM (doses to about 9.22 µM), without a hit: at the highest dose activation, negative = inhibition, actives largely listed as activators; 320,000 tested, 2.8% active; AID 485297; note: % of control where 0% means no effect; nearly all actives have a fitted effect of over 60% in size
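Luminescence from Amplite-detected luciferase (10 minutes, ambient) reports Rab9 promoter activation. Before that, stable Rab9-luciferase Huh7 cells (1500/well, reduced-serum OP-MEM I plus 10% FBS) were exposed to compound for 24 hours at 37C.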
ELG1 genotoxic: genotoxicity induction in ELG1-luciferase HEK293T cells. HEK293T ELG1-luciferase reporter, luminescence, 16 h. Potency, µM (doses to about 46 µM), without a hit: top-dose activity change, positive = activation, usual class: activators. 330,000 tested, 1.3% active. AID 504466; note: % of control where 0% means no effect; nearly all actives have a fitted effect of over 60% in size
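DMSO vehicle served as control against compound-treated ELG1-luciferase HEK293T cells; exposure lasted 16 hr at 37 °C and 5% CO2, followed by ONE-Glo luminescence detection after 30 min.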
The depositor's hits bear a star; u = inconclusive; x = no result shown; [ ] = another dose, or the depositor's remark. Only some compounds are listed: those with a hit (about 7.4% of all), similar ones and a draw of the others. Calls come from the whole dose curve; as a rule, active = well fitted curve in the direction sought with a large enough effect; inconclusive = small, poorly fitted or top-dose-only effect, or another doubt; inactive = no such curve, though single readings can be large; an effect the other way counts as inactive or inconclusive. Potency is the fitted concentration of half-maximal effect.

SMILES	FLuc counter	NPC1 promoter act	p53 reactivation	SMN2 splice up	Rab9 prom act	ELG1 genotoxic
CCOc1ccc2nc(N3CCCC(C(=O)NCCc4ccc(OCC)c(OCC)c4)C3)sc2c1 (centres undefined)	u	x	x	15%	x	x
COc1ccc(CNC(=O)CSc2nc(-c3ccc(OC)c(OC)c3)cc(C(F)(F)F)n2)cc1	-5%	x	x	-1%	x	x
COc1ccc(NC(=O)c2cc(-c3ccccc3Cl)on2)cc1	8.5µM*	u	2%	x	u	21%
Fc1ccc(C2=Nc3cccc4cccc(c34)N2)cc1	15µM*	16%	5%	-14%	u	1%
Cn1c(=NC(=O)c2ccccc2[N+](=O)[O-])sc2cccc(F)c21	0.6µM*	0.56µM*	13%	x	0.5µM*	u
CCOCC(=O)Nc1nc2ccc(S(C)(=O)=O)cc2s1	u	2%	u	u	16%	7%
CCNc1nnc(-c2ccc(C)cc2)o1	15µM*	3.5µM*	8%	24%	4µM*	u
COc1ccc(-n2ccc3ccccc32)cc1	24µM*	-7%	13%	x	-2%[1.84 µM]	0%
COc1ccc(C=O)cc1COc1ccc(F)cc1F	-1%	4%	-1%	-10%	4%	11%
COc1ccc(-c2coc3cc(O)ccc3c2=O)cc1	x	x	x	11µM*	x	x
CCOC(=O)c1cc(C(=O)Nc2sc3c(c2C#N)CCCC3)nn1C	4.8µM*	2%	-10%	x	u	7%
O=C(NCc1cccs1)c1cc(-c2ccccc2)nc2ccccc12	u	0%	-12%	-9%	2%	-8%
CCN(CC)S(=O)(=O)c1ccc2c(c1)c(=O)c(C(=O)NCCCN(C)c1ccccc1)cn2C	3%	-1%	2%	11µM*	-5%	-14%
CCn1c(SCC(=O)N/N=C/C(C)=C\c2ccco2)nnc1-c1ccccc1	13µM*	-1%	0%	-9%	1%	1%
CSc1nc2sc3c(c2c(=O)n1C)CCC(C)C3 (centres undefined)	13µM*	2%	7%	1%	19%	9%
CC(=O)c1cccc(Nc2nn(-c3ccc(OC(F)(F)F)cc3)nc2C(C)=O)c1	6µM*	x	x	-9%	x	x
COc1ccc(Nc2nnc(SCC(=O)N3CCCC3)s2)cc1	17µM*	11%	-3%	8%	1%	0%
CCOc1ccc2nc(SCC(=O)Nc3cc(C)on3)c(C)cc2c1	4%	-6%	5%	x	3%	1%
O=C(Nc1cccc(C(F)(F)F)c1)Nn1cnnc1	-1%	-3%	-4%	x	1%	0%
Nc1nc(-c2ccc3c(c2)OCCO3)c(CC(=O)O)s1	u	-3%	u	x	11%	-1%
CCCc1cc(=O)oc2cc(OCC(=O)Nc3ccccn3)ccc12	15µM*	3.5µM*	16%	x	u	21µM*
O=S(=O)(c1ccc(-c2csc(-c3cccnc3)n2)cc1)N1CCOCC1	2%	1%	-1%	-31%	4%	-7%
COc1cc(C(=O)NC2CCN(CC(=O)NC3CCCCC3)CC2)cc(OC)c1OC	1%	1%	4%	x	-1%	1%
NC(=O)c1sc2cc(C(F)(F)F)cnc2c1-c1cccs1	-1%	-2%	0%	-19%	-5%	-2%
Cc1ccc(C(=O)N/N=C/c2cn(Cc3ccccc3)c3ccccc23)cn1	12µM*	9%	-2%	x	1%	-1%
SMILES	FLuc counter	NPC1 promoter act	p53 reactivation	SMN2 splice up	Rab9 prom act	ELG1 genotoxic
Cn1cc(SCC(=O)N2CCOCC2)c2ccccc21	-6%	16%	12%	22%	18%	u
C=CCn1c(SCC(=O)NCC)nnc1-c1cc2c(s1)CCC(CC)C2 (centres undefined)	12µM*	5%	4%	u	22%	u
O=C(N/N=C/c1ccc(OC(=O)c2ccco2)cc1)c1ccccn1	2.7µM*	2.8µM*	8%	x	1.8µM*	u
CN(C)/C=C/C(=O)/C=C/c1ccc(Cl)cc1	13µM*	u	2%	13µM*	u	u
COc1ccc2oc(=O)c(-c3nc4ccccc4o3)cc2c1	5.4µM*	u	u	u	u	u
CCC(CC)c1nnc(NC(=O)C2CSC3(C)CCC(=O)N23)s1 (centres undefined)	1%	0%	-4%	x	-3%	0%
COc1ccc(/C(=N\Nc2ccccc2C(=O)O)c2ccccc2)cc1	9.5µM*	17%	u	-31%	26%	12%
CCOc1ccc(/C=N/Nc2ccccn2)cc1OC	5.4µM*	u	0%	14µM*	2.8µM*	21µM*
O=C1/C(=C/c2cccnc2)SC(=S)N1CCc1ccccc1	11µM*	0%	u	x	-2%	u
Cc1c(C(=O)N2CCC(C)CC2)c(S(=O)(=O)NCc2ccc(Br)cc2)c(C)n1C	1%	x	x	x	x	x
COc1cc(OC)cc(C(=O)N[C@H](C(=O)OCC(=O)Nc2cccc(F)c2)C(C)C)c1	1%	0%	-7%	-11%	-6%	-4%
O=C(CSc1nnc(-c2ccc(O)cc2)o1)c1ccc(Br)cc1	1%	x	x	x	x	x
CCOc1ccc(NC(=O)Nc2ccccc2C(N)=O)cc1	1.2µM*	8%	-1%	6%	0%	2%
Cc1ccc2nc(NC(=O)COC(=O)c3ccccn3)sc2c1	15µM*	u	u	u	u	0%
Cc1ccc(NC(=O)c2cncc(Br)c2)cc1S(=O)(=O)N(C)C	9.5µM*	u	u	11µM*	u	u
CC(=O)c1ccc(N2CCN(C(=O)CCS(=O)(=O)c3ccc4c(c3)oc(=O)n4C)CC2)cc1	-3%	x	x	x	x	x
CC1CCCC(C)N1C(=O)COC(=O)c1cccc(S(=O)(=O)N(C)c2ccccc2)c1 (centres undefined)	u	-2%	-5%	x	-5%	-3%
Clc1ccc(N=NN2CCOCC2)cc1	17µM*	18%	4%	x	21%	u
Cc1ccc(Sc2ccc(/C=C3/C(=O)NN(c4ccccc4)C3=O)o2)cc1	-13%	-1%	-1%	x	-10%	8%
COc1ccc(-c2nc(N=Nc3ccc(O)cc3)n[nH]2)cc1	9.5µM*	-6%	3%	-9%	4%	6%
CCOc1ccc(C(=O)NNC(=O)CCNC(=O)c2ccc(Br)cc2)cc1OC	1%	-2%	-8%	x	-3%	-3%
COc1ccc(CNC(=O)Cn2nnc3ccccc3c2=O)cc1	u	2%	9%	x	17%	10%
O=C(/C=C/c1cccnc1)c1cc(F)ccc1O	-8%	-3%	0%	x	-7%	0%
CCCOc1cccc(C(=O)NC(=S)Nc2ccccc2)c1	8.5µM*	u	u	13µM*	u	u

Screens (PubChem)
